Bioassay records (PubChem BioAssay)
Only some compounds are listed: those with a hit (about 6.7% of all), similar ones and a draw of the others.
BoNT-F LC inh = BoNT F light chain protease inhibition; inhibition, % at 10 µM; 360,000 tested, 0.22% active; Multiplex microsphere protease cleavage assay, flow cytometry; in the data active = inhibition above about 35%, passing the limit was not always enough; inconclusive = no clear call, values can overlap the other calls; note: plate controls were buffer without enzyme for full effect and enzyme alone for no effect
Autofluor counter = compound fluorescence in toxin protease inhibitor counterscreen; 360,000 tested, 3.1% active; AID 624483; compound autofluorescence counterscreen, microsphere flow cytometry; active compounds read high; fluorescence intensity (test concentration not listed); in the data active = fluorescence intensity above about 16000; inconclusive = no clear call, values can overlap the other calls
GDH-TPI inh = GDH-TPI coupled enzyme inhibition counter-screen. GDH-TPI coupled enzyme counterscreen, NADH absorbance. inhibition, % at 4.8 µM. 360,000 tested, 1.2% active; in the data active = inhibition above about 30%;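 note: 0% = DMSO wells and 100% = wells lacking the enzyme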
BoNT A protease = BoNT A light chain protease inhibition; multiplex microsphere protease substrate cleavage, flow cytometry; 360,000 tested, 0.17% active; inhibition, % at 10 µM; note: plate controls were buffer without enzyme for full effect and enzyme alone for no effect
Anthrax LF prot = anthrax lethal factor protease inhibition; 360,000 tested, 0.12% active; multiplex microsphere protease cleavage assay, LF; AID 588501; inhibition, % at 10 µM; P15917; note: plate controls were buffer without enzyme for full effect and enzyme alone for no effect
Target sequence (P15917 whole entry, looked up): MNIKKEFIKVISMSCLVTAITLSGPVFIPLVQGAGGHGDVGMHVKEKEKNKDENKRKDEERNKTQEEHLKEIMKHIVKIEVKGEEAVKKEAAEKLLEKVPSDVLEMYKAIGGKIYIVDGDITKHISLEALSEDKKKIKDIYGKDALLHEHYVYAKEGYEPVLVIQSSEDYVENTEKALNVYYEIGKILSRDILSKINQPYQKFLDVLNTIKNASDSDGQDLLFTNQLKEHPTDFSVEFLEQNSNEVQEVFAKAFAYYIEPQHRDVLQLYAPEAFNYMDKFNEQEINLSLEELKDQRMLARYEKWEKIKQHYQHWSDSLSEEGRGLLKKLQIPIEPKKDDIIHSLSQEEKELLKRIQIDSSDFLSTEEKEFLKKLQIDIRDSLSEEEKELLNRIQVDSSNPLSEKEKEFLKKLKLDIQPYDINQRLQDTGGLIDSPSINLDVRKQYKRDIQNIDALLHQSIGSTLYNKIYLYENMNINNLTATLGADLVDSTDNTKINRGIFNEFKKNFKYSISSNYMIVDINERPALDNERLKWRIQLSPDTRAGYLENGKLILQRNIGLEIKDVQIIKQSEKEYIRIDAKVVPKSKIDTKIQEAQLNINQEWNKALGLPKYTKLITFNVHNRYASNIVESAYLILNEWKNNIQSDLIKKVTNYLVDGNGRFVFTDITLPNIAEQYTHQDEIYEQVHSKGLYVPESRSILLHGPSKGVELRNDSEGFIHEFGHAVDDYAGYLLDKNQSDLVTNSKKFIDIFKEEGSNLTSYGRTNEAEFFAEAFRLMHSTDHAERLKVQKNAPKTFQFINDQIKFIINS
FBA Mtb inh = Mtb fructose-bisphosphate aldolase inhibition; inhibition, % at 1 µM; AID 588726; purified M. tuberculosis FBA, fluorescence read-out; 360,000 tested, 2.3% active; in the data active = inhibition above about 27%;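 note: 0% = vehicle and 100% = reference inhibitor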
* marks the source's active call; other numbers are inactive results; ? = inconclusive; . = no result given; + = active, no number. Cut-off read from the data, not from the text of the source, unless noted: active = inhibition above about 30%; inconclusive = no clear call, values can overlap the other calls; inactive = below that.

SMILES	BoNT-F LC inh	Autofluor counter	GDH-TPI inh	BoNT A protease	Anthrax LF prot	FBA Mtb inh
COc1cc(/C=N/NC(=O)c2ccc(Cn3cc([N+](=O)[O-])cn3)o2)cc(Br)c1O	-10	4037	10	-1	-2	-3
C/C(=N/NC(=O)c1ccc(Br)s1)c1cccnc1	-10	5206	13	-3	0	1
COc1ccc(CNC(=O)Nc2ccccc2)cc1	-6	4598	9	-1	-1	1
C=CCOc1ccc(C2C(C(=O)c3cccs3)=C(O)C(=O)N2c2nnc(C)s2)cc1 (stereo not drawn)	170*	7000	15	-1	1	3
COc1cc(NS(=O)(=O)c2ccc(N/C=C(\C#N)c3nc4cc(Cl)ccc4o3)cc2)nc(OC)n1	-23	2964	53*	0	9	5
CCCCN1C(=O)C(C2c3ccccc3C(=O)N2Cc2ccccc2)C(=O)NC1=S (stereo not drawn)	4	21741*	-8	1	-1	-2
CCOC(=O)C1CCCN(C(=O)c2ccc(C(=O)c3ccccc3)cc2)C1 (stereo not drawn)	0	?	2	0	-6	1
O=C(Cn1ccc2ccccc2c1=O)NCCC(=O)Nc1ccc2c(c1)OCCO2	-2	20380*	3	?	-6	-3
CCn1c(SCC(=O)Nc2cc(C)on2)nnc1-c1cccnc1	-2	20847*	-6	-1	-2	-1
COc1ccc(CNC(=O)CSc2cc(=O)n(C)c3ccccc23)cc1	2	2687	6	0	-1	4
COc1cccc(NC(=O)Nc2ccc3c(c2)N(C)C(=O)CS3)c1	-3	10487	-14	-2	8	-4
COCC(=O)Nc1ncc(S(=O)(=O)c2ccc([N+](=O)[O-])cc2)s1	3	4160	7	0	0	7
COCCCNC(=O)c1ccc2c(c1)CCN2S(C)(=O)=O	3	22130*	4	4	2	-1
CCOC(=O)c1c(C)c(C(=O)NCCCOC(C)C)c(C)n1C	2	19718*	-10	2	-6	2
COC(=O)c1ccc(COc2ccccc2/C=N/NC(N)=O)o1	?	?	10	1	-1	3
COc1ccc(C)cc1NC(=O)c1ccc(OC(F)F)cc1	-3	2180	4	0	-3	2
O=c1[nH]c2cc3c(cc2cc1C(c1nnnn1CC1CCCO1)N1CCCCCC1)OCCO3 (stereo not drawn)	-6	22706*	15	-4	1	20
CC(=O)NCCC(=O)N1CCCC(N(C)CCc2ccccc2)C1 (stereo not drawn)	?	3878	17	?	7	-2
CC(=O)c1ccc(NC(=S)NNC(=O)NC2CCCCC2)cc1	-3	4362	6	0	3	-2
Cc1ccc(NC(=O)c2ccc(OCc3c(C)noc3C)cc2)nc1	-68	16600*	-1	-40	-11	0
Cc1cc(C)n2nc(C(=O)N/N=C/c3ccccc3C)nc2n1	-22	4337	8	-9	?	1
Cc1ccc2oc(-c3ccco3)cc(=O)c2c1	-6	3807	31*	0	4	123*
O=C(OCC(=O)N1CCN(c2ccccc2)CC1)c1cccc(Cl)c1	-4	23047*	-5	?	-5	3
CC1CN(C(=O)Cn2c(=O)oc3ccccc32)CC(C)O1 (stereo not drawn)	0	5969	-6	0	0	-1
Cc1cccc2cc(C(c3nnnn3C(C)(C)C)N(Cc3ccco3)CC3CCCO3)c(=O)[nH]c12 (stereo not drawn)	4	21568*	4	3	-2	2
SMILES	BoNT-F LC inh	Autofluor counter	GDH-TPI inh	BoNT A protease	Anthrax LF prot	FBA Mtb inh
COCCN1CCn2c(nc3cc(NC(=O)c4cccs4)ccc32)C1	-80	5348	24	15	-23	0
CCCCCc1cc(O)c2c3c(c(=O)oc2c1)CN(C)CC3	-11	4640	2	-1	-8	1
COc1ccc2[nH]c(=O)c(CN(CCc3ccccc3)C(C)=O)cc2c1	3	22156*	14	2	0	16
COc1ccc(NC(=O)CCCC(=O)OCC(F)(F)C(F)F)cc1	0	9108	23	2	-2	4
Cc1ccc(C(=O)C(OC(=O)CCC(=O)Nc2cccc(C)c2)c2ccccc2)cc1 (stereo not drawn)	-3	5221	-8	0	-4	1
Cc1ccc(S(=O)(=O)c2c(N)n(CCCO)c3nc4ccccc4nc23)cc1	-2	2616	21	0	-9	143*
C=CCn1c(=O)c2c(nc(-c3ccc(S(=O)(=O)O)cc3)n2C)n(C)c1=O	-9	6126	3	0	-7	+
NC(=O)c1sc2nc(-c3ccccc3)ccc2c1N	-25	4010	-2	0	18	0
